Molecules are shown by their SMILES. “And” between values parts separate entries of the source, which are not always exact repeats. Equal values may be shown once. Records with an inconclusive call do not appear. Where a call stands in place of a potency, no number is given. A number with no mark means an inactive call. The source made the active and inactive calls. Calls follow the shape of the dose curve; as a rule, active = well fitted cell-killing curve with a large enough effect in the repeat runs; inconclusive = weak or mixed curves, or effect the other way; inactive = flat fitted curve, though single readings scatter.
Potency is read from the fitted curve at half-maximal effect.

A short description of the experiment: qHTS assay to identify small molecule agonists of the constitutive androstane receptor (CAR) signaling pathway - cell viability counter screen (AID 1224836). Also: nearly all actives have a fitted effect of over 45% in size. The following applies: HepG2-CYP2B6-hCAR viability, CellTiter-Fluor, 23 h, PK11195 added to every well; series mostly up to 92.4 µM; viability change, negative = cytotoxic: at the top concentration. A digest of the protocol: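 Counter screen multiplexed with the CAR reporter readout: HepG2 cells co-transfected with hCAR and the CYP2B6-2.2kb construct receive a 15-concentration compound series and 0.75 uM PK11195 (final), then CellTiter-Fluor fluorescence is read after 23 h.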
In general terms: qHTS replaces the single test concentration by a dilution series.
With `O=C(O)c1cn(-c2ccc(F)cc2)c2cc(N3CCNCC3)c(F)cc2c1=O`, the Potency result was “inactive”.

Turning to `CCCCC(CC)COC(=O)CC(C(=O)OCC(CC)CCCC)S(=O)(=O)O` (stereo not drawn), the “viability change, negative = cytotoxic” value is -12.9%.

Turning to `NC(N)=Nc1nc(CSCC/C(N)=N/S(N)(=O)=O)cs1`, the Potency entry is “inactive”.

As for `O=C(Oc1ccccc1)c1ccccc1O`, the Potency entry was “inactive”.

Regarding `CCN1CCCC1CNC(=O)c1cc(S(=O)(=O)CC)c(N)cc1OC` (stereo not drawn), the “viability change, negative = cytotoxic” value was 10.5% [at 42.5 µM].

Regarding `OCC(CO)N[C@H]1C[C@](O)(CO)[C@@H](O)[C@H](O)[C@H]1O`, the “viability change, negative = cytotoxic” value is 25.1% [at 42.5 µM].

On to `CCCCCCCCCCCCCC[P+](CCCC)(CCCC)CCCC`, for which the Potency is 19.2 µM (active) and 24.3 µM (active).

With `O=C(O)c1cccc(C(=O)O)c1`, the Potency entry is “inactive”.

Consider `CC(=O)N[C@@H](CS)C(=O)O`, for which the Potency result is “inactive”.

Regarding `CC1COC(=O)O1` (stereo not drawn), the Potency result was “inactive”.

As for `c1cc(C(c2ccc(OCC3CO3)cc2)C(c2ccc(OCC3CO3)cc2)c2ccc(OCC3CO3)cc2)ccc1OCC1CO1` (stereo not drawn), the Potency entry is “inactive”.

Regarding `NC(N)=NC(=O)Cc1c(Cl)cccc1Cl`, the “viability change, negative = cytotoxic” value was -20.4% [at 42.5 µM].

`CCCC(=O)c1ccccc1`: the “viability change, negative = cytotoxic” value is 3.24%.

Take `C=C(C)C1CC=C(C)C(OC(C)=O)C1` (stereo not drawn): the Potency result was “inactive”.

`CC(C)(C)NCC(O)COc1ccccc1OCC1CCCO1` (stereo not drawn): the “viability change, negative = cytotoxic” value was 1.27% [at 42.5 µM].

For the compound `COC(=O)[C@H]1[C@H]2C[C@@H]3c4[nH]c5cc(OC)ccc5c4CCN3C[C@H]2C[C@@H](OC(=O)c2cc(OC)c(OC)c(OC)c2)[C@@H]1OC`, the Potency entry is “inactive”.

For the compound `c1ccc2n[nH]nc2c1`, the Potency result is “inactive”.

Take `CC(=O)OCCOCCOCCOC(C)=O`: the Potency entry is “inactive”.

On to `COC(=O)/C=C/c1ccccc1`, for which the Potency entry is “inactive”.

Regarding `Cc1scc2c1N(C(=O)CN1CCN(C)CC1)c1ccccc1NC2=O`, the “viability change, negative = cytotoxic” value was 0.387% [at 42.5 µM].

`Oc1c(Cl)cc(Cl)c(Cl)c1Cc1c(O)c(Cl)cc(Cl)c1Cl`: the Potency was 7.67 µM (active).

As to `Nc1nc2ccccc2[nH]1`, the Potency result is “inactive”.

For the compound `CCN(CC)C(=S)SSC(=S)N(CC)CC`, the Potency was 273 nM (active) and 157 nM (active) and 422 nM (active).

Turning to `NCCCCCC(=O)O`, the “viability change, negative = cytotoxic” value is 7.09% [at 42.5 µM].

Consider `CC(C)(C)c1ccc(O)c(C(C)(C)C)c1`, for which the “viability change, negative = cytotoxic” value is -15.7%.

Turning to `CCC(C)(C)C(=O)O[C@H]1C[C@@H](C)C=C2C=C[C@H](C)[C@H](CC[C@@H]3C[C@@H](O)CC(=O)O3)[C@H]21`, the Potency result was “inactive”.

For the compound `O=C(O)CCc1ccccc1`, the “viability change, negative = cytotoxic” value was 3.09%.

With `OCCN1CCNCC1`, the Potency entry is “inactive”.

On to `[Cl][In]([Cl])[Cl]`, for which the Potency result is “inactive”.

Take `CC[C@H]1CN2CCc3cc(OC)c(OC)cc3[C@@H]2C[C@@H]1C[C@H]1NCCc2cc(OC)c(OC)cc21`: the Potency was 24.4 nM (active) and 150 nM (active).

In the case of `CC(C)CCOC(=O)c1ccc(N(C)C)cc1`, the “viability change, negative = cytotoxic” value was 1.29% [at 42.5 µM].

Take `Cc1cc(C2(c3cc(C)c(O)cc3C)OS(=O)(=O)c3ccccc32)c(C)cc1O`: the Potency is 24.3 µM (active) and 27.3 µM (active).

As to `CCOC(=O)C(C)C(C)=O` (stereo not drawn), the “viability change, negative = cytotoxic” value is -4.03%.

For `CC(C)(C)c1cc(C(C)(C)C)c(O)c(C(C)(C)C)c1`, the Potency result was “inactive”.

`CCC[C@H](N[C@@H](C)C(=O)N1[C@H](C(=O)O)C[C@@H]2CCCC[C@@H]21)C(=O)OCC`: the Potency result is “inactive”.

As for `CC(COc1ccccc1)N(CCCl)Cc1ccccc1` (stereo not drawn), the Potency result is “inactive”.

As to `O=C1CC2(CCCC2)CC(=O)N1CCCCN1CCN(c2ncccn2)CC1`, the Potency result was “inactive”.

`O=c1n(CC2CO2)c(=O)n(CC2CO2)c(=O)n1CC1CO1` (stereo not drawn): the Potency was 54.2 µM (active) and 61.1 µM (active).
